{"source": "PubChem BioAssay (NCI)", "note": "This is part of a sample that, as a whole, favours compounds with a hit. Of some 79,000 tested, about 15% had one in any assay. Active and inactive are the calls of the source. No stated cut-off is given here; in the data, active means growth inhibition above about 70%; inactive means the rest."}
{"assay": "NCI Yeast Anticancer Drug Screen. Data for the cln2 rad14 strain (AID 165);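 further: 0% = growth equal to vehicle treated cultures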", "settings": "S. cerevisiae cln2 rad14 strain, at 50.0 µM, stronger effect = higher value", "in_short": "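Strain: cln2 rad14 yeast, altered in cell cycle control and DNA damage repair. Read-out: growth inhibition vs vehicle.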"}
{"smiles": "Cc1cnc2cccc(C)c2c1Cl", "growth inhibition": "-16.4% (inactive)"}
{"smiles": "c1ccc(CCc2ccccn2)nc1", "growth inhibition": "7.2% (inactive)"}
{"smiles": "O=C1CC(O)C2C(=O)c3c(c(Cl)c4ccccc4c3O)C(=O)C2C1", "note": "(stereo not drawn)", "growth inhibition": "4.75% (inactive)"}
{"smiles": "CCOC(=O)CC1CC2c3cc(OC)c(OC)cc3CCN2CC1CC", "note": "(stereo not drawn)", "growth inhibition": "-5.25% (inactive)"}
{"smiles": "Cc1cc(=O)oc2cc3c(cc12)Oc1ccccc1O3", "growth inhibition": "3.5% (inactive)"}
{"smiles": "COC(=O)C(C(=O)C(=O)Nc1cccc(O)c1)c1nc2ccc(Cl)cc2[nH]c1=O", "note": "(stereo not drawn)", "growth inhibition": "2.55% (inactive)"}
{"smiles": "CC(=O)SC12CCCN1C(=O)C1(SC(C)=O)CCCN1C2=O", "note": "(stereo not drawn)", "growth inhibition": "-28.9% (inactive)"}
{"smiles": "CCCCCCN(CCCCCC)CC(O)c1c(Cl)ccc2ccccc12", "note": "(stereo not drawn)", "growth inhibition": "98.6% (active)"}
{"smiles": "CC(=O)Nc1cc(C)ccn1", "growth inhibition": "-35% (inactive)"}
{"smiles": "Cn1c(=O)c2c(ncn2CN2CCN(Cn3cnc4c3c(=O)n(C)c(=O)n4C)CC2)n(C)c1=O", "growth inhibition": "16.1% (inactive)"}
{"smiles": "Nc1cccc(SC2CC(=O)N(c3ccc4c(c3)OCO4)C2=O)c1", "note": "(stereo not drawn)", "growth inhibition": "79.2% (active)"}
{"smiles": "O=S(=O)(c1cnccc1N1CCN(CCO)CC1)N1CCCC1", "growth inhibition": "-7.6% (inactive)"}
{"smiles": "CCCCCCCCCCCCCCCc1cc(OC)ccc1S(=O)(=O)O", "growth inhibition": "30.9% (inactive)"}
{"assay": "NCI Yeast Anticancer Drug Screen. Data for the bub3 strain (AID 167)", "settings": "S. cerevisiae bub3 mutant strain, at 50.0 µM, stronger effect = higher value", "in_short": "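Screening used yeast with an engineered genetic alteration affecting cell cycle control. Compound-exposed cultures were compared with vehicle cultures, and reduced growth was taken as inhibition.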"}
{"smiles": "Clc1nc(N2CCOCC2)c2[nH]cnc2n1", "growth inhibition": "8.8% (inactive)"}
{"smiles": "COc1ccc(/C=N/Nc2nc(C)c(C)s2)cc1", "growth inhibition": "7.35% (inactive)"}
{"smiles": "c1cc2c3c(c1)ccc1cccc(c13)CC2", "growth inhibition": "-22.8% (inactive)"}
{"smiles": "COC(=O)C(Cc1c[nH]c2ccccc12)NP(=O)(O)OCC1OC(n2cc(F)c(=O)[nH]c2=O)CC1O", "note": "(stereo not drawn)", "growth inhibition": "-24.7% (inactive)"}
{"smiles": "Cc1cc(C)c(NC(=O)C(Br)C(Br)c2ccccc2)c(C)c1", "note": "(stereo not drawn)", "growth inhibition": "2.15% (inactive)"}
{"smiles": "O=c1c2ccccc2nnn1OCc1ccccc1", "growth inhibition": "-12.3% (inactive)"}
{"smiles": "O=C(Nc1ccc([N+](=O)[O-])cc1)OCc1ccccc1", "growth inhibition": "1.7% (inactive)"}
{"smiles": "O=C(/C=C/CC(O)(c1ccccc1)c1ccccc1)Nc1ccccc1Cl", "growth inhibition": "10.1% (inactive)"}
{"smiles": "SC1c2ccccc2-c2ccccc21", "growth inhibition": "-30.2% (inactive)"}
{"smiles": "NCCNCCCCCCCCCCCCOS(=O)(=O)O", "growth inhibition": "-25% (inactive)"}
{"smiles": "O=C1OC2C(Cl)C3CC1C2C3", "note": "(stereo not drawn)", "growth inhibition": "4.65% (inactive)"}
{"smiles": "CC1(C)COC(c2ccc3ccccc3c2)OC1", "growth inhibition": "35.4% (inactive)"}
{"smiles": "CCc1ccccc1NOC", "growth inhibition": "8.45% (inactive)"}
{"smiles": "O=C1CNS(=O)(=O)N1", "growth inhibition": "-16.4% (inactive)"}
{"smiles": "CC1(C)OP2(O)(OC(C)(C)c3ccccc32)c2ccccc21", "growth inhibition": "6.85% (inactive)"}
{"smiles": "COc1ccc(/C=C(\\Cl)c2ccc(OC)cc2)cc1", "growth inhibition": "5.6% (inactive)"}
{"smiles": "CC1S(=O)(=O)OCCCOS1(=O)=O", "growth inhibition": "-2.45% (inactive)"}
{"smiles": "CCc1cc(O)cc(C)c1Cl", "growth inhibition": "44.3% (inactive)"}
{"smiles": "O=S(=O)([O-])c1ccc2c(c1)-c1nc-2nc2[n-]c(nc3nc(nc4[n-]c(n1)c1ccc(S(=O)(=O)[O-])cc41)-c1cc(S(=O)(=O)[O-])ccc1-3)c1ccc(S(=O)(=O)[O-])cc21.[Cu+2].[Na+]", "growth inhibition": "-34% (inactive)"}
{"smiles": "CCOC(=O)Nc1cc(Cl)c2nnn(C(=O)OCC)c2n1", "growth inhibition": "96.7% (active)"}
{"smiles": "CC1CNC(=O)NC1=O.O.O.[NH2-].[NH2-].[Pt+4]", "note": "(stereo not drawn)", "growth inhibition": "-5.95% (inactive)"}
{"smiles": "O=C1NC(c2ccccc2)(c2ccccc2)C(=O)N1CNc1ccccn1", "growth inhibition": "-8.3% (inactive)"}
{"smiles": "COC(=O)C1(CC(=O)/C=C/c2ccccc2)NC(=S)NC(=O)C1C#N", "note": "(stereo not drawn)", "growth inhibition": "-19.9% (inactive)"}
{"smiles": "CCC(C)C(CC)C(=O)N(C)C(=O)N(C)C(C)=O", "note": "(stereo not drawn)", "growth inhibition": "13.7% (inactive)"}
{"smiles": "Cc1cc(O)c(C(C)C)cc1N=Cc1ccccc1O", "growth inhibition": "-21.6% (inactive)"}
{"smiles": "CCc1cccc(Nc2ccccc2C(=O)O)c1", "growth inhibition": "-2.05% (inactive)"}
{"smiles": "CC(C)c1sc([S-])n[n+]1-c1ccccc1", "growth inhibition": "-4.3% (inactive)"}
{"smiles": "Cc1cnc2cccc(C)c2c1Cl", "growth inhibition": "8.3% (inactive)"}
{"smiles": "c1ccc(CCc2ccccn2)nc1", "growth inhibition": "9.5% (inactive)"}
{"smiles": "O=C1CC(O)C2C(=O)c3c(c(Cl)c4ccccc4c3O)C(=O)C2C1", "note": "(stereo not drawn)", "growth inhibition": "3.85% (inactive)"}
{"smiles": "CCOC(=O)CC1CC2c3cc(OC)c(OC)cc3CCN2CC1CC", "note": "(stereo not drawn)", "growth inhibition": "1.95% (inactive)"}
{"smiles": "Cc1cc(=O)oc2cc3c(cc12)Oc1ccccc1O3", "growth inhibition": "5.8% (inactive)"}
{"smiles": "COC(=O)C(C(=O)C(=O)Nc1cccc(O)c1)c1nc2ccc(Cl)cc2[nH]c1=O", "note": "(stereo not drawn)", "growth inhibition": "-8.65% (inactive)"}
{"smiles": "CC(=O)SC12CCCN1C(=O)C1(SC(C)=O)CCCN1C2=O", "note": "(stereo not drawn)", "growth inhibition": "3.3% (inactive)"}
{"smiles": "CCCCCCN(CCCCCC)CC(O)c1c(Cl)ccc2ccccc12", "note": "(stereo not drawn)", "growth inhibition": "96.4% (active)"}
{"smiles": "CC(=O)Nc1cc(C)ccn1", "growth inhibition": "-2.95% (inactive)"}
{"smiles": "Cn1c(=O)c2c(ncn2CN2CCN(Cn3cnc4c3c(=O)n(C)c(=O)n4C)CC2)n(C)c1=O", "growth inhibition": "-63.9% (inactive)"}
{"smiles": "Nc1cccc(SC2CC(=O)N(c3ccc4c(c3)OCO4)C2=O)c1", "note": "(stereo not drawn)", "growth inhibition": "91.7% (active)"}
{"smiles": "O=S(=O)(c1cnccc1N1CCN(CCO)CC1)N1CCCC1", "growth inhibition": "3.05% (inactive)"}
{"smiles": "CCCCCCCCCCCCCCCc1cc(OC)ccc1S(=O)(=O)O", "growth inhibition": "3.1% (inactive)"}
